From PubChem BioAssay

Assay: RAM pathway blockade in budding yeast – dse1pr::URA3 reporter, 5-FOA selection, pilot screen (AID 869);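 note: 0% = DMSO wells with no growth and 100% = 10 µM 1-NA-PP1 with full growth; RAM network block rescues cells from 5-FOA so hits raise OD615 growth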
Details: S. cerevisiae dse1pr::URA3 5-FOA growth, OD615, 2 d; at 10 µM; stronger effect = higher value; strain carries analog-sensitive mutant Cbk1 kinase;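 active = inhibition over a set limit, the all-compound mean plus 3 SD, in both replicate runs; inconclusive = over that limit in just one replicate run; inactive = at or under that limit in both runs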

inhibition, inactive:
CCOCCOC(=O)C1=C(C)N(C)C(=O)NC1c1ccccc1Cl (stereo unspecified) 0.375%, COc1ccc(C(=O)NCC(c2cccnc2)N2CCN(c3ccccc3)CC2)cc1OC (stereo unspecified) 1.5%, CCCCCCN=CC1=C(O)C(C(=O)OC)C(C)(C)CC1=O (stereo unspecified) 0.93%, COCCN1C=C(C(=O)OC)C(c2ccc3c(c2)OCO3)C(C(=O)OC)=C1 -0.19%, CCCCCOC(=O)Cn1c(=O)oc2ccccc21 0.385%, O=C(NCc1ccco1)c1nnc(Cc2ccc(F)cc2)o1 1.21%, CCOC(=O)CSc1nc2sc(C(=O)O)c(C)c2c(=O)[nH]1 1.92%, COc1ccc(NC(=O)C2c3cc(OC)c(OC)cc3C(=O)N(C)C2c2cccnc2)cc1OC (stereo unspecified) 0.645%, Fc1ccc(-n2[nH]nnc2=S)cc1N1CCCC1 -0.32%, CCc1c(C)sc(NC(=O)c2cccs2)c1C(=O)OC(C)C 1.9%, COC(=O)c1cc(OC)c(OC)cc1NC(=O)c1c(-c2ccccc2Cl)noc1C 1.68%, CC1=C(C(=O)OCC2CCCO2)C(c2ccncc2)C2=C(CCCC2=O)N1 (stereo unspecified) 2.9%, COc1ccc(S(=O)(=O)N2CCC(C(=O)N3CCc4ccccc4C3)CC2)cc1OC -0.455%, O=C(CN1CCOc2ccccc21)N1CCC(Cc2ccccc2)CC1 1.46%, CCOCCCNC(=O)C(c1ccc(Cl)cc1)N1CCN(c2ccccc2)CC1 (stereo unspecified) 0.95%, COC(=O)c1c(NC(=O)CSc2nnnn2-c2ccccc2)sc2c1CCC(C)C2 (stereo unspecified) 2.46%
